Assay results: PubChem BioAssay (Tox21)
Values joined by “and” are separate entries in the source; they are usually repeats but may differ in a detail not shown here. Equal values may be shown once. The source holds several records for some structures; these can differ, active in one and inactive in another. Active and inactive are the calls of the source. Unless noted, the call rests on the fitted dose curve; in most records, active means well fitted curve in the direction sought with a large enough effect in the repeat runs; inconclusive means weak or mixed curves; inactive means no such curve, though single readings can be large; an effect the other way counts as inactive or inconclusive.

Assays:
[1] = qHTS assay to test for compound auto fluorescence at 535 nm (green) in HEK293 cells (AID 720680)
[2] = qHTS assay to test for compound auto fluorescence at 460 nm (blue) in HEK293 cell free culture (AID 720681); further: potency means the concentration at half of the fitted maximal effect
Outline: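 Blue fluorescence (Ex 405/Em 460 nm, triamterene-equivalent) was read immediately after pin transfer of compound or DMSO into medium (DMEM, 10% FBS) without cells.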

[3] = qHTS assay to test for compound auto fluorescence at 535 nm (green) in HEK293 cell free culture (AID 720682)
Outline: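 Compounds were pin-transferred into cell-free DMEM with 10% FBS, and green fluorescence was read at excitation 485 nm and emission 535 nm. Intensities were expressed as fluorescein-equivalent values.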

[4] = qHTS assay to test for compound auto fluorescence at 590 nm (red) in HEK293 cell free culture (AID 720683)
Outline: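 Red-channel autofluorescence of compounds in culture medium (DMEM, 10% FBS), no cells, measured at 540/590 nm. Rose Bengal sodium is the reference fluorophore for equivalence.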

[5] = qHTS assay to test for compound auto fluorescence at 590 nm (red) in HepG2 cell free culture (AID 720684)
Outline: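 No cells present: MEM + 10% FBS only. Compound pinned in, red label read (540/590 nm). Activity = fluorescence equivalent to Rose Bengal sodium.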

[6] = qHTS assay to test for compound auto fluorescence at 460 nm (blue) in HepG2 cell free culture (AID 720685); further: potency means the concentration at half of the fitted maximal effect
Outline: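 Cell-free plates of MEM plus 10% FBS received 23 nL compound or DMSO vehicle; blue-channel (405/460 nm) intensity scored against triamterene as reference fluorophore.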

[7] = qHTS assay to test for compound auto fluorescence at 460 nm (blue) in HepG2 cells (AID 720687); further: potency means the concentration at half of the fitted maximal effect
Outline: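 Blue-channel autofluorescence (Ex/Em 405/460 nm, triamterene-equivalent) was measured after 1 hr compound exposure at 37 C, 5% CO2. Cells were HepG2, plated overnight at 37 C in MEM plus 10% FBS.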

[8] = qHTS assay to identify small molecule antagonists of the glucocorticoid receptor (GR) signaling pathway - cell viability counter screen (AID 720693); further: nearly all actives have a fitted effect of over 55% in size; further: potency means the concentration at half of the fitted maximal effect
[9] = qHTS assay for identifying genotoxic compounds that show differential cytotoxicity against isogenic chicken DT40 cell lines with known DNA damage response pathways - wild type cell line (AID 743012); further: nearly all actives have a fitted effect of over 60% in size; further: potency means the concentration at half of the fitted maximal effect
Outline: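 300 wt DT40 cells/well; cpd (DMSO) pintool-transferred after ~0.5 h at 37 C/5% CO2; 40 h incubation; CellTiter-Glo added, 30 min RT; luminescence read.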

[10] = qHTS assay for identifying genotoxic compounds that show differential cytotoxicity against isogenic chicken DT40 cell lines with known DNA damage response pathways - Rad54/Ku70 mutant cell line (AID 743015); further: nearly all actives have a fitted effect of over 60% in size; further: potency means the concentration at half of the fitted maximal effect
[11] = qHTS assay to identify small molecule antagonists of the androgen receptor (AR) signaling pathway - cell viability counter screen (AID 743033; further: nearly all actives have a fitted effect of over 45% in size; further: potency means the concentration at half of the fitted maximal effect)
[12] = qHTS assay to identify small molecule antagonists of the androgen receptor (AR) signaling pathway using the MDA cell line - cell viability counter screen (AID 743041; further: nearly all actives have a fitted effect of over 45% in size; further: potency means the concentration at half of the fitted maximal effect)
Outline: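 Using the breast carcinoma line MDA-kb2 AR-luc, test chemicals were co-incubated with R1881 for 16 h; CellTiter-Fluor reagent, added at 15.5 h, provided a fluorescence measure of live cells.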

[13] = target: Glucocorticoid receptor (Homo sapiens) (UniProt P04150); assay: qHTS assay to identify small molecule agonists of the glucocorticoid receptor (GR) signaling pathway (AID 720691; active means well fitted activation curve with a large enough effect in the signal ratio in the repeat runs, not every such curve was filed as active; inconclusive means weak or mixed curves, or effect the other way; inactive means no such curve, though single readings can be large or run the other way; the % refers to the signal ratio; further: potency means the concentration at half of the fitted maximal effect); conditions: GR-bla HeLa, beta-lactamase reporter ratio, 18 h; activation: at 62.4 µM (top of the series)
Chain of Glucocorticoid receptor (Homo sapiens) (P04150 whole entry, looked up): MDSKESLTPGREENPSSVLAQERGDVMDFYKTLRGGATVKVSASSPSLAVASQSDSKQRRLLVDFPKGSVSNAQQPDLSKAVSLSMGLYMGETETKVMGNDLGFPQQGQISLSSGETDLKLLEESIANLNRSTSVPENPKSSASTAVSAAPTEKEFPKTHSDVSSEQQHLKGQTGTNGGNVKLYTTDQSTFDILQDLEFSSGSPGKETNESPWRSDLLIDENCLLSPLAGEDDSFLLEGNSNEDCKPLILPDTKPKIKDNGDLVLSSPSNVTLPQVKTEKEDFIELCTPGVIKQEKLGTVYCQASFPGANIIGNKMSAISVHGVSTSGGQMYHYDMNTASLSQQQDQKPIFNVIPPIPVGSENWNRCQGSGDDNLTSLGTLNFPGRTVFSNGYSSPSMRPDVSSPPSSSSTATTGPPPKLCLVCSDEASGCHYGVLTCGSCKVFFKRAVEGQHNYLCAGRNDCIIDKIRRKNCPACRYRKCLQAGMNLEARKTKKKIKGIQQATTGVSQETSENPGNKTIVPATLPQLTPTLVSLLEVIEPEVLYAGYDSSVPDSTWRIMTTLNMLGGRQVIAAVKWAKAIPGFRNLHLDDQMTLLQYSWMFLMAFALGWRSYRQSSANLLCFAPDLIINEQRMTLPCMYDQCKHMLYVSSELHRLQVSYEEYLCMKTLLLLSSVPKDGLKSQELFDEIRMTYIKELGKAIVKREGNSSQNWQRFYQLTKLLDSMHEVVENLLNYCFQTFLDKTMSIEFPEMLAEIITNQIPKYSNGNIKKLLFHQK
Outline: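 A HeLa cervical cancer line expressing GR and a glucocorticoid response element-driven beta-lactamase gene is treated with compounds for 18 h; LiveBLAzer B/G FRET substrate is then applied and fluorescence read.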

[14] = target: Androgen receptor (Homo sapiens) (UniProt P10275); assay: qHTS assay to identify small molecule agonists of the androgen receptor (AR) signaling pathway (AID 743036; active means well fitted activation curve with a large enough effect in the signal ratio in the repeat runs, with a control signal flat, not every such curve was filed as active; inconclusive means weak or mixed curves, or effect the other way; inactive means no such curve, though single readings can be large or run the other way; the % refers to the signal ratio; further: potency means the concentration at half of the fitted maximal effect)
Chain of Androgen receptor (Homo sapiens) (P10275 whole entry, looked up): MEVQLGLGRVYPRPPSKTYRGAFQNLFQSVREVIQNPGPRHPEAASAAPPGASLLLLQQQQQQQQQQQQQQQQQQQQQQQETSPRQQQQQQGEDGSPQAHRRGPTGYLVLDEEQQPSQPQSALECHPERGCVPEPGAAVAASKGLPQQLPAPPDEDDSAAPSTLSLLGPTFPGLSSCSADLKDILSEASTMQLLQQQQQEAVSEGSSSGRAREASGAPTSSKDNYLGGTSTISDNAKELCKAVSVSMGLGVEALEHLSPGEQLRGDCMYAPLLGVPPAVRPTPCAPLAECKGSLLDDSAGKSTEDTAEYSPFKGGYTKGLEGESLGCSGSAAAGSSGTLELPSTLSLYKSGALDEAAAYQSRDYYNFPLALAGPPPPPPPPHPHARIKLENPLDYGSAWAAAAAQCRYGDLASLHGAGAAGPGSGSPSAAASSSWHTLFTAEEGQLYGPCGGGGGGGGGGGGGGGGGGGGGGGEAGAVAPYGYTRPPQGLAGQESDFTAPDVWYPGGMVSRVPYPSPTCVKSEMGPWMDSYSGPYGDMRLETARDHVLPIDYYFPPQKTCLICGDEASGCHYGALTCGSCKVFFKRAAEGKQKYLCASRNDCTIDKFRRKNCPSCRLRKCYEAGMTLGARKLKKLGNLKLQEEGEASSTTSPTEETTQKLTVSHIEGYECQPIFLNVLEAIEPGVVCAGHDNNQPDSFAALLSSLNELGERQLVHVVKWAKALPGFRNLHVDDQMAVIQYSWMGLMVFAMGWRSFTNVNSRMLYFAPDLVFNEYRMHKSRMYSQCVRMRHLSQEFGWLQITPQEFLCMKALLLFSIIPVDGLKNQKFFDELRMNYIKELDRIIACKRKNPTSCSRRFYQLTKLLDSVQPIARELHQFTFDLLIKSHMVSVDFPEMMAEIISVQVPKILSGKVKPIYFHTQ
Outline: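 Activation was read as beta-lactamase FRET signal from LiveBLAzer B/G substrate, added for 2 h at room temperature. Before that, GeneBLAzer AR-UAS-bla GripTite (HEK293) cells had 16 h compound exposure at 37C.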

[15] = target: Androgen receptor (Homo sapiens) (UniProt P10275); assay: qHTS assay to identify small molecule agonists of the androgen receptor (AR) signaling pathway using the MDA cell line (AID 743040; further: nearly all actives have a fitted effect of over 20% in size; further: potency means the concentration at half of the fitted maximal effect)
Outline: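 Stable MMTV-luciferase reporter in MDA-kb2 cells; note the promoter carries GR as well as AR response elements. 16 h compound treatment, 37C, 0% CO2; ONE-Glo luminescence endpoint.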

[16] = qHTS assay to test for compound auto fluorescence at 535 nm (green) in HepG2 cell free culture (AID 720686)
[17] = qHTS assay for identifying genotoxic compounds that show differential cytotoxicity against isogenic chicken DT40 cell lines with known DNA damage response pathways - Rev3 mutant cell line (AID 743014); further: nearly all actives have a fitted effect of over 55% in size; further: potency means the concentration at half of the fitted maximal effect
[18] = target: Androgen receptor (Homo sapiens) (UniProt P10275); assay: qHTS assay to identify small molecule antagonists of the androgen receptor (AR) signaling pathway (AID 743035; active means well fitted inhibition curve with a large enough effect in the signal ratio in the repeat runs, not every such curve was filed as active; inconclusive means weak or mixed curves, or effect the other way; inactive means no such curve, though single readings can be large or run the other way; the % refers to the signal ratio; further: potency means the concentration at half of the fitted maximal effect)
Outline: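 In this cell-based reporter screen, compounds were tested in concentration series against R1881-activated HEK293 cells expressing beta-lactamase under UAS control; after 16 h at 37C, FRET substrate was added and fluorescence read 2 h later.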

[19] = target: Glucocorticoid receptor (Homo sapiens) (UniProt P04150); assay: qHTS assay to identify small molecule antagonists of the glucocorticoid receptor (GR) signaling pathway (AID 720692; active means well fitted inhibition curve with a large enough effect in the signal ratio in the repeat runs, not every such curve was filed as active; inconclusive means weak or mixed curves, or effect the other way; inactive means no such curve, though single readings can be large or run the other way; the % refers to the signal ratio; further: potency means the concentration at half of the fitted maximal effect)
Outline: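 GRE-bla HeLa line, dex-stimulated (5 nM final). Compound exposure 18 h, 37 C. Beta-lactamase FRET read after 2 h RT substrate.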

[20] = target: Androgen receptor (Homo sapiens) (UniProt P10275); assay: qHTS assay to identify small molecule antagonists of the androgen receptor (AR) signaling pathway using the MDA cell line (AID 743042; further: nearly all actives have a fitted effect of over 55% in size; further: potency means the concentration at half of the fitted maximal effect)
Outline: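 Antagonist mode: compounds plus R1881 agonist added to MDA-kb2 AR-luc cells, incubated 16 h at 37C. Luciferase reporter luminescence quantified, with multiplexed CellTiter-Fluor readout for cell viability.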

Measured: Potency
Tags describe the fitted curve by direction and shape or compound fluorescence and quenching.

O=C(OCC(COC(=O)c1ccccc1)(COC(=O)c1ccccc1)COC(=O)c1ccccc1)c1ccccc1
not listed: [13] | [14] | [15] | [16] | [17] | [18] | [19] | [20]
inactive: all other assays above

O=C1CCCc2c1cc1ccc3cccc4ccc2c1c34
active: [13] 22.2 µM | [14] 14 µM
not listed: [16] | [17] | [18] | [19] | [20]
inactive: all other assays above

Oc1ccc(N=Nc2ccccc2)cc1
active: [17] 61.9 µM
inactive: [1] | [2] | [3] | [4] | [5] | [6] | [16] | [7] | [15]

O=C(N/N=C/c1ccccc1O)c1ccncc1
inactive: [1] | [2] | [3] | [4] | [5] | [16] | [8] | [12]
active: [9] 4.22 µM | [17] 2.98 µM | [10] 5.96 µM

C=CC(=O)OCCn1c(=O)n(CCOC(=O)C=C)c(=O)n(CCOC(=O)C=C)c1=O
inactive: [1] | [2] | [3] | [4] | [5] | [6] | [7] | [8]
active: [9] 2.73 µM | [17] 2.43 µM | [10] 2.43 µM | [11] 15.5 µM | [12] 30.6 µM

CCC1OCC(COc2ccc(Oc3ccccc3)cc2)O1 (stereo not drawn)
not listed: [9] | [10] | [14] | [15] | [16] | [18] | [19] | [20]
inactive: all other assays above

CC(C)(C)CC(C)(C)c1ccc(O)c(Cc2ccc(Cl)cc2Cl)c1
active: [8] 10.7 µM | [9] 26.6 µM | [10] 26.6 µM
not listed: [13] | [14] | [16] | [17] | [19] | [20]
inactive: all other assays above

O=c1cc(-c2ccc(O)cc2)oc2cc(O)cc(O)c12
active: [19] 27.9 µM and 27.5 µM | [8] 49 µM | [9] 27.3 µM | [17] 69.5 µM and 27.3 µM | [10] 31 µM and 13.7 µM
not listed: [14] | [15] | [16] | [18] | [20]
inactive: all other assays above

NNc1nc(-c2ccc([N+](=O)[O-])cc2)cs1
active: [8] 43.6 µM | [9] 6.11 µM | [17] 1.72 µM | [10] 4.33 µM | [11] 30.9 µM | [18] 24.5 µM | [12] 61.1 µM | [20] 48.6 µM
not listed: [13] | [14] | [16] | [19]
inactive: all other assays above

Cc1[nH]cnc1C[C@H]1CCc2c(C)c3ccccc3n2C1=O
active: [9] 13.3 µM and 26.6 µM | [17] 29.8 µM and 21.2 µM | [10] 23.7 µM
not listed: [2] | [11] | [14] | [15] | [18] | [20]
inactive: all other assays above

CCc1cc(Cc2cc(CC)cc(C(C)(C)C)c2O)c(O)c(C(C)(C)C)c1
active: [8] 11 µM | [9] 21.7 µM | [17] 19.3 µM | [10] 15.4 µM | [11] 24.5 µM | [18] 13.8 µM
not listed: [13] | [14] | [16] | [19] | [20]
inactive: all other assays above

CCCCN1C(=O)[C@@H]([C@H](O)C2CCCCC2)NC(=O)C12CCN(Cc1ccc(Oc3ccc(C(=O)O)cc3)cc1)CC2
inactive: [1] | [2] | [3] | [4] | [5] | [6] | [7] | [8] | [12]
active: [9] 61.1 µM | [10] 15.4 µM

CCCCC(CC)CN=C(N)NC(N)=NCCCCCCN=C(N)NC(N)=NCC(CC)CCCC (stereo not drawn)
inactive: [1] | [2] | [3] | [4] | [5] | [6] | [7] | [15]
active: [8] 19 µM | [9] 8.41 µM | [17] 11.9 µM | [10] 10.6 µM | [11] 13.4 µM | [12] 26.6 µM

Nc1ccc(N)c2ccccc12
active: [8] 21.8 µM | [9] 15.3 µM | [17] 5.44 µM | [10] 6.85 µM | [11] 12.3 µM | [12] 43.2 µM
not listed: [13] | [16] | [18] | [19] | [20]
inactive: all other assays above

O=C1c2ccccc2Cc2ccccc21
not listed: [10] | [13] | [14] | [15] | [16] | [18] | [19] | [20]
inactive: all other assays above

CCN(CC)CCCC(C)Nc1c2ccc(Cl)cc2nc2ccc(OC)cc12 (stereo not drawn)
inactive: [1] | [3] | [4] | [5] | [8] | [11]
active: [2] 17.8 µM | [6] 15.8 µM [fluorescent] | [7] 15.8 µM [fluorescent] | [9] 5.31 µM | [17] 5.96 µM | [10] 6.68 µM

O=c1cccccc1O
active: [17] 27.8 µM | [10] 55.5 µM | [11] 44.5 µM
not listed: [9] | [14] | [15] | [16] | [18] | [19] | [20]
inactive: all other assays above

Cc1cc(O)c(C(C)(C)C)cc1Sc1cc(C(C)(C)C)c(O)cc1C
active: [8] 10.9 µM | [9] 21.6 µM | [17] 12.2 µM | [10] 12.2 µM | [11] 15.5 µM | [12] 38.5 µM | [20] 24.3 µM
inactive: [1] | [3] | [4] | [5] | [6] | [7] | [15]

Cc1cc(O)c2ccccc2c1O
active: [9] 29.8 µM | [10] 29.8 µM
not listed: [2] | [13] | [14] | [16] | [17] | [19] | [20]
inactive: all other assays above

CSc1ccc2c(c1)C(N1CCN(C)CC1)Cc1ccccc1S2 (stereo not drawn)
inactive: [1] | [3] | [4] | [5] | [6] | [7] | [12]
active: [9] 5.96 µM | [17] 6.68 µM | [10] 9.44 µM

CN(C)c1ccc(C2(c3ccc(N(C)C)cc3)OC(=O)c3cc(N(C)C)ccc32)cc1
active: [13] 4.35 µM [inconclusive] | [10] 15.3 µM
not listed: [2] | [9] | [14] | [17] | [19]
inactive: all other assays above

CCOc1ccc2nc3cc(N)ccc3c(N)c2c1
inactive: [1] | [3] | [4] | [5] | [8] | [11] | [12]
active: [17] 26.6 µM | [10] 26.6 µM

CCCCCCCCCCCCCCCS(=O)(=O)Oc1ccccc1
not listed: [2] | [14] | [15] | [18] | [19] | [20]
inactive: all other assays above

CC(C)OC(=O)c1cc2c(OCC(O)CNC(C)(C)C)cccc2[nH]1 (stereo not drawn)
active: [9] 23.7 µM | [10] 26.6 µM
not listed: [2] | [8] | [14] | [17]
inactive: all other assays above

Clc1ccc2nsnc2c1NC1=NCCN1
active: [15] 26.6 µM
not listed: [2] | [13] | [14] | [20]
inactive: all other assays above

Oc1cccc(-c2c3nc(c(-c4cccc(O)c4)c4ccc([nH]4)c(-c4cccc(O)c4)c4nc(c(-c5cccc(O)c5)c5ccc2[nH]5)CC4)C=C3)c1
active: [9] 29.8 µM | [17] 29.8 µM | [10] 26.6 µM | [12] 23.7 µM
inactive and 23.9 µM (active): [11]
not listed: [2] | [8] | [13] | [14] | [18] | [19]
inactive: all other assays above

CS(=O)(=O)CCNCc1ccc(-c2ccc3ncnc(Nc4ccc(OCc5cccc(F)c5)c(Cl)c4)c3c2)o1
not listed: [2] | [13] | [14] | [16] | [19] | [20]
inactive: all other assays above

COc1cccc(N)c1
not listed: [2] | [14] | [15] | [18] | [19] | [20]
inactive: all other assays above
